AmpC no deterg – AmpC beta-lactamase inhibition without detergent | AmpC nitrocefin hydrolysis, absorbance 480 nm, 0.0001% Triton | Potency, µM (titrated, usually from 57.1 µM), for the others: top-dose activity change, negative = inhibition, hits mostly inhibitors | hit rate 0.52% among 330,000 | AID 485341;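 note: plate controls were no compound for no effect and no enzyme for full effect; nearly all actives have a fitted effect of over 20% in size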
Target sequence (P00811 whole entry, looked up): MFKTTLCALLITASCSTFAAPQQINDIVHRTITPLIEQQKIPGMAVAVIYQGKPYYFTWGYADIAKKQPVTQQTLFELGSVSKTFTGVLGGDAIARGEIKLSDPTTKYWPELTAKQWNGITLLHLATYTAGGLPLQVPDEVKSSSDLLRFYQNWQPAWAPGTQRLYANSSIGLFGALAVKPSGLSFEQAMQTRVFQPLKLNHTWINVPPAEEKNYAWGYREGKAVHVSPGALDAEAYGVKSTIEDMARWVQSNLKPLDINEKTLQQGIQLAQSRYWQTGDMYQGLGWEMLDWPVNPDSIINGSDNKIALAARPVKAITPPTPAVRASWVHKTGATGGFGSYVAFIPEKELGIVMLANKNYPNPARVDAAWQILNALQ
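20 mM phosphate pH 7.0 + 0.01% (detergent screen) or 0.0001% Triton X-100; 5.3 nM AmpC reagent; cpd preinc 15 min RT; nitrocefin (800 uM stock) to start; A480 q20 s × 4 min; Activity was normalised to no-enzyme and no-compound control wells.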
AmpC inh detg – blocks E. coli AmpC beta-lactamase in detergent assay; P00811; AmpC hydrolysis of nitrocefin, absorbance 480 nm, 0.01% Triton; Potency, µM (titrated, usually from 114 µM), for the others: at the top dose activity change, negative = inhibition, most hits filed as inhibitors; hit rate 0.041% among 370,000;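 note: 0% = no-compound wells and -100% = no-enzyme wells; nearly all actives have a fitted effect of over 25% in size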
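20 mM phosphate pH 7.0 + 0.01% (detergent screen) or 0.0001% Triton X-100; 5.3 nM AmpC reagent; cpd preinc 15 min RT; nitrocefin (800 uM stock) to start; A480 q20 s × 4 min; Activity was normalised to no-enzyme and no-compound control wells.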
AMA1-RON2 inh – AMA1-RON2 (P. falciparum) interaction inhibition; AID 720542; hit rate 0.2% among 360,000; Potency, µM (top dose mostly 58.2 µM), without a hit: top-dose activity change, negative = inhibition, most hits filed as inhibitors; AlphaScreen AMA1-biotinylated RON2 peptide binding;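 note: 0% = vehicle wells and -100% = peptide control; nearly all actives have a fitted effect of over 45% in size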
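AMA1 (3D7) with his tag at 25 nM final met compounds first, then biotinylated RON2 peptide at 25 nM; detection used donor plus acceptor beads, 10 µg/mL apiece, read by AlphaScreen after 30 min at room temperature.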
FMDV antiviral – foot and mouth disease virus antiviral activity | FMDV antiviral cell-based qHTS | Potency, µM (titrated, usually from 57.9 µM), without a hit: top-dose activity change, negative = inhibition, hits mostly inhibitors | hit rate 1.2% among 410,000 | AID 1159524; calls by dose curve; tested in HEK293T cells; note: read-out not given here; nearly all actives have a fitted effect of over 45% in size
Sm TGR block – inhibitors of Schistosoma mansoni thioredoxin glutathione reductase; Q962Y6; purified TGR, DTNB reduction, TNB absorbance 405 nm; Potency, µM (top dose mostly 114 µM), without a hit: top-dose activity change, negative = inhibition, actives largely listed as inhibitors; hit rate 3% among 360,000; AID 485364; note: nearly all actives have a fitted effect of over 60% in size
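Kinetic colorimetric format: TGR-catalysed, NADPH-driven DTNB reduction monitored via TNB absorbance. Enzyme dispensed at 20 nM; compound exposure 15 min at room temperature before reaction start.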
The depositor's hits bear a star; ? = inconclusive; . = no result shown; [ ] = remark or other dose. Sampled rows, rich in hits. Any-hit rate of the full collection: about 4.1%. Unless noted, calls come from the whole dose curve; as a rule, active = well fitted curve in the direction sought with a large enough effect; inconclusive = small, poorly fitted or top-dose-only effect, or another doubt; inactive = no such curve, though single readings can be large; an effect the other way counts as inactive or inconclusive. Unless noted, % is set by controls: 0 for no effect and ±100 for the full control effect; potency is the fitted concentration of half-maximal effect.

SMILES | AmpC no deterg | AmpC inh detg | AMA1-RON2 inh | FMDV antiviral | Sm TGR block
C=CCNc1nc(N)c(C(=C(C#N)C#N)c2ccc(Br)cc2)s1 | 9.3% | -14.3% | 11.9% | 5.62µM* | -14.4%
CCOC(=O)N1CCC(NC(=O)CN2C(=O)CSc3ncccc32)CC1 | 28.2µM* | 8.0% | 1.7% | -13.7% | 2.4%
Clc1ccc(-c2cn3nc4c(nc3n2)CCCC4)cc1 | -13.4% | ? | 20.6% | 11.2µM* | ?
Cc1ccccc1NC(=O)CSC1=Nc2ccccc2C2=NC(Cc3ccccc3)C(=O)N12 (stereo not given) | . | 12.1% | . | -10.1% | 5.2%
c1ccc(CCn2nnnc2CN2CCCc3ccccc32)cc1 | -17.1% | -13.3% | 5.7% | 24.8% | -35.6%
O=C(Nc1ccc(F)cc1F)c1ccc(-n2cccn2)c([N+](=O)[O-])c1 | -20.9% | -6.6% | 16.9% | -5.5% | 44.7µM*
C[n+]1c2n(c3ccccc31)N=C(c1cc(C(C)(C)C)c(O)c(C(C)(C)C)c1)CS2 | 118.8% | 4.5% | -16.5% | 14.1µM* | .
COc1cc(OC)c(NC(=O)NCc2cccn2Cc2ccccc2)cc1Cl | . | 23.8% | . | -7.6% | -2.9%
COc1ccccc1C(C)NC(=O)CCC(=O)N1CCN(S(=O)(=O)c2ccc(Cl)cc2)CC1 (stereo not given) | . | . | -0.8%[11.6 µM] | 35.5µM* | .
NC1=NC(=O)/C(=C\c2ccco2)S1 | -20.8% | -13.1% | 0.9% | 35.7% | 3.16µM*
CCS(=O)(=O)C1=NN2C(=N)/C(=C\c3ccc(OC(=O)c4ccco4)cc3)C(=O)N=C2S1 | -34.9% | 1.0% | 10.3% | -2.5% | 35.5µM*
O=[N+]([O-])c1ccc2c(c1)nc1n2CCN(C2CCCCC2)C1 | -40.9% | -1.2% | -0.2% | 17.1% | 35.5µM*
O=C(NCCc1nc2ccccc2n1Cc1c(F)cccc1Cl)c1ccco1 | . | -3.5% | . | ? | -4.1%
CCC(=O)N1N=C(c2cccs2)CC1c1ccc(C)cc1 (stereo not given) | -8.9% | -4.1% | -4.8% | 7.0% | -16.3%
O=C1c2ccccc2-c2cccc(NS(=O)(=O)c3ccc(C(F)(F)F)cc3)c21 | 5.62µM* | 6.0% | -12.2% | -22.3% | -3.5%
Cc1cc(C)nc(S[C@H]2C[C@@H](C(=O)N3CCN(c4ccccc4F)CC3)N(Cc3ccccc3C(F)(F)F)C2)n1 | . | . | . | 3.9% | .
COc1cc2c(cc1OC)C(C)N(C(=O)C1COc3ccccc3O1)CC2 (stereo not given) | 22.8% | 2.9% | -6.0% | 25.1µM* | -0.6%
Clc1ccc(C2=NNC(=NCc3ccccc3)SC2)cc1 | -55.2% | -7.4% | 69.3% | 32.9% | -1.3%
Cc1ccc(Cl)cc1N1CCN(C(=O)CN(c2ccccc2)S(=O)(=O)N(C)C)CC1 | 82.0% | -7.6% | -7.1% | 20µM* | 11.3%
O=C(CN(Cc1ccco1)C(=O)Cn1nnc(-c2cccs2)n1)NCc1ccccc1 | -20.0% | ? | -5.1% | . | 17.8µM*
O=c1c(-c2ccc(F)c(F)c2)nc2cncnc2n1Cc1ccccc1 | . | . | . | -25.0% | .
COc1ccc(Cn2c(C)nc([N+](=O)[O-])c2SCC(=O)O)cc1[N+](=O)[O-] | -4.4% | 6.9% | -11.7% | -6.8% | 35.5µM*
CCCc1cnc2c(c1SCc1ccc(C(F)(F)F)cc1)c(=O)n(C)c(=O)n2C | . | 2.5% | . | ? | 0.4%
c1coc(-c2nn3c(-c4ccco4)nnc3s2)c1 | -6.8% | -15.7% | -18.0% | 6.0% | 14.1µM*
COc1cc(NC(=S)Nc2cccnc2)cc(OC)c1OC | -11.3% | -9.5% | -1.4% | . | 31.6µM*
SMILES | AmpC no deterg | AmpC inh detg | AMA1-RON2 inh | FMDV antiviral | Sm TGR block
Cc1ccc(/C=C2\C(=O)NC(=O)N2C)o1 | -25.3% | ? | -1.7% | -8.4% | 35.5µM*
COc1ccc(C2=NOC(C(=O)Nc3ccc4c(c3)OCCO4)C2)cc1OC (stereo not given) | 0.2% | 0.4% | 0.3% | -14.9% | 31.6µM*
COc1cc2nc(N(C)C)c(CNCc3cccc4ccccc34)cc2c(OC)c1OC | . | . | . | -24.1% | .
CCn1cc(S(=O)(=O)c2ccccc2)c(=O)c2cc(F)c(N3CCN(c4ccccc4)CC3)cc21 | . | -6.2% | . | -22.3% | -4.6%
CCN(c1cc(C)cc(C)c1)S(=O)(=O)c1nnc(NC(=O)c2ccco2)s1 | -54.8% | 5.7% | 5.5% | -10.8% | ?
O=C(CN1CCC(c2nc3ccccc3s2)CC1)NCc1cccs1 | 66.9% | -0.2% | -2.6% | 15.8µM* | -23.4%
COc1ccc2oc(-c3ccco3)cc(=O)c2c1 | 24.2% | -11.3% | -2.9% | 16.3% | -12.8%
O=C(NCCc1nnc2n1CCN(Cc1ccccn1)CC2)c1ccc(F)cc1 | . | . | . | -1.1% | .
Cc1cc2c(cc1C)-n1nnnc1C(N1CCCNCC1)C(=O)N2 (stereo not given) | . | . | 55.9% | -18.6% | .
Cc1ccc(/C=C/C(=O)OC(C)C(=O)Nc2ccc(Cl)cn2)o1 (stereo not given) | -54.1% | -13.1% | -2.6% | -12.6% | 12.6µM*
Cc1ccccc1C(=O)NC(C)c1nnc2n1CCN(Cc1ccc(F)cc1)CC2 (stereo not given) | . | . | . | -0.5% | .
S=C1NC2=C(CCC/C2=C\c2ccc(Cl)cc2)C(c2ccc(Cl)cc2)N1 (stereo not given) | -53.0% | 0.2% | 37.9% | 2.3% | ?
COc1ccccc1-c1ccnc(-n2ncc(C(=O)NC3CCCN(Cc4ccccc4)C3)c2C)n1 (stereo not given) | . | . | . | 1.4% | .
Cc1ccc(-c2cn3nc(N4CCCC(C(=O)NCc5ccccc5F)C4)sc3n2)cc1 (stereo not given) | . | -1.9% | . | -7.2% | -0.9%
N#CCN1CCN(CC(=O)c2ccc(Br)cc2)CC1 | -5.9% | 10.5% | 6.0% | 6.2% | 11.2µM*
Cc1cc(Nc2ccc(F)cc2)nc(-n2nc(C)cc2C)n1 | . | -5.7% | . | -10.4% | -5.1%
O=C(N/N=C\C=C\c1ccco1)c1cncc(Br)c1 | -59.9% | -2.4% | 88.8% | -13.8% | 17.8µM*
COc1c(O)cc2c(c1O)C1OC(CO)C(O)C(O)C1OC2=O (stereo not given) | -7.9% | -0.1% | -0.5% | -15.7% | -0.1%
Cc1cc2n(n1)SC(Nc1ccc(F)c(Cl)c1)N2 (stereo not given) | -29.1% | -14.1% | 71.0% | 52.7% | 8.91µM*
Cc1ccc(C(=O)N/C(=C\c2ccc(-c3ccccc3[N+](=O)[O-])o2)C(=O)NCCN(C)C)cc1 | 107.7% | 4.0% | 36.5% | -15.9% | 1.41µM*
CC(=O)/C(N=Nc1ccc2c(c1)OCO2)=C(\C)O | 16.3% | -0.2% | -15.1% | 37.3% | 0.8%
Cc1ccc(Cl)cc1NC(=O)CN1C(=O)c2ccccc2Sc2ncccc21 | . | 21.8% | . | -19.3% | 3.8%
